# High-throughput results deposited in PubChem by National Center for Advancing Translational Sciences (NCATS).
# A selection: hits, their analogues and other compounds. The true share with any hit is near 19%.
# HT1080 IDH1KD tx – qHTS for induction of synthetic lethality in tumor cells producing 2HG: qHTS for the HT-1080-IDH1KD cell line; HT-1080 IDH1 knockdown viability, ATP luminescence, 48 h; Potency, µM (doses to about 46.1 µM), without a hit: at the top dose activity, negative = toxicity, usual class: cytotoxic; 360,000 tested, 2% active;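 note: potency is the fitted concentration of half-maximal effect; 0% = DMSO wells and -100% = cell-free medium wells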
#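 After a 2 h attachment period, IDH1KD HT-1080 cells took pin-transferred compound for 48 h at 37 °C; ATP-based luminescence after 10 min room-temperature reagent incubation reported viability.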
# DT40 TDP1 CPT – qHTS for Inhibitors of human tyrosyl-DNA phosphodiesterase 1 (TDP1): qHTS in cells in presence of CPT | 420,000 tested, 12% active | Potency, µM (series often up to 46.2 µM), inactives show at the highest dose activity change, negative = growth inhibition, most hits filed as inhibitors | chicken DT40 Tdp1-/-;hTDP1 cells + 20 nM CPT, ATP luminescence, 48 h | AID 686979, 2013; note: potency is the fitted concentration of half-maximal effect; nearly all actives have a fitted effect of over 55% in size
#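 Cell growth measured by CellTiter-Glo luminescence after a minimum 48 h, 37 C compound exposure with 20 nM CPT in Tdp1-knockout DT40 cells stably expressing hTDP1, seeded 400/well; qHTS titration format.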
# ELG1 DNA repair – qHTS screen for small molecules that inhibit ELG1-dependent DNA repair in human embryonic kidney (HEK293T) cells expressing luciferase-tagged ELG1; Potency, µM (top dose mostly 46.1 µM), for the others: at the top dose activity change, negative = inhibition, actives largely listed as inhibitors; HEK293T ELG1-luciferase reporter, luminescence, 16 h; DNA damage induced by 5-fluorouridine; AID 504467, 2011; 330,000 tested, 2.3% active; note: potency is the fitted concentration of half-maximal effect; nearly all actives have a fitted effect of over 55% in size
#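 Luminescence from the luciferase reporter, measured 30 min after ONE-Glo reagent at room temperature, was the read-out. Beforehand, 2,000 cells per well were exposed for 16 hr at 37 °C to 5-fluorouridine together with compound or vehicle.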
# IL1B secr inh – qHTS for Inhibitors of Inflammasome Signaling: IL-1-beta AlphaLISA Primary Screen; THP-1 LPS/ATP IL-1B secretion, AlphaLISA, 16 h; hits give low values; activity change, % at 57.5 µM; 360,000 tested, 4.7% active; in the data active = activity change below about -50%; inconclusive = mostly about -30% to -49%
#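 THP-1 cells pretreated 1 hr with compounds (up to 57.5 uM final), then stimulated with LPS (250 ng/mL final) plus ATP (1.25 mM final); secreted IL-1B measured by AlphaLISA after 16 hr, decreased signal indicating inhibition.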
# TDP1 cell noCPT – qHTS for Inhibitors of human tyrosyl-DNA phosphodiesterase 1 (TDP1): qHTS in cells in absence of CPT | 420,000 tested, 15% active | DT40 Tdp1-/- hTDP1 cells, no CPT, ATP luminescence, 48 h | Potency, µM (series often up to 46.2 µM), for the others: top-dose activity change, negative = growth inhibition, actives largely listed as inhibitors | AID 686978, 2013; note: potency is the fitted concentration of half-maximal effect; nearly all actives have a fitted effect of over 55% in size
#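 Chicken DT40 Tdp1-/- cells complemented with human TDP1, screened without camptothecin (DMSO vehicle only), 400 cells/well. Compounds pin-transferred, cells incubated at 37 °C for at least 48 hr. Growth read as ATP-dependent luminescence (CellTiter-Glo, 30 min at RT).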
# HT1080-NT tox – qHTS for induction of synthetic lethality in tumor cells producing 2HG: qHTS for the HT-1080-NT fibrosarcoma cell line | 360,000 tested, 1.6% active | Potency, µM (highest dose often 46.1 µM), inactives show at the top dose activity, negative = less viability, actives largely listed as cytotoxic | HT-1080-NT fibrosarcoma viability, CellTiter-Glo ATP luminescence, 48 h;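 note: NT is the 2HG producing partner of a matched IDH1 knockdown line; potency is the fitted concentration of half-maximal effect; 0% = DMSO-treated cells and -100% = media-only wells without cells; nearly all actives have a fitted effect of over 55% in size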
#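 Viability of the 2HG-overproducing fibrosarcoma line after 48 hours of compound exposure at 37 degrees C was determined by luminescence with CellTiter-Glo, and concentration-effect curves were then fitted and categorized.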
# Active calls of the source: *; u = inconclusive; x = no result shown; ! = not active in a repeat; [ ] = dose if it differs, or a comment. Unless noted, calls come from the whole dose curve; as a rule, active = well fitted curve in the direction sought with a large enough effect; inconclusive = small, poorly fitted or top-dose-only effect, or another doubt; inactive = no such curve, though single readings can be large; an effect the other way counts as inactive or inconclusive. Unless noted, % is set by controls: 0 for no effect and ±100 for the full control effect.
SMILES,HT1080 IDH1KD tx,DT40 TDP1 CPT,ELG1 DNA repair,IL1B secr inh,TDP1 cell noCPT,HT1080-NT tox
COC(=O)C1=C(c2ccc(F)cc2OCc2ccccc2)C[C@@H]2CC[C@H]1N2C(=O)NCc1ccc([N+](=O)[O-])cc1,-19%,u,u,-58*,u,-9%
O=C1Nc2ccc(Br)cc2C(c2ccccc2)=NC1O (configuration not stated),1%,u,8%,13,u,0%
CCOc1cc2c(cc1OCC)-n1cccc1C(c1ccccc1O)NC2 (configuration not stated),u,23µM*,-3%,-4,u,u
CCOC(=O)[C@]12Cc3cc(Cl)ccc3[C@H]1N(C)C(=O)c1cc(OC)ccc12,u,23µM*,x,x,16µM*,u
CCOc1cc2c(cc1OCC)-n1cccc1C(c1cccc(F)c1F)NC2 (configuration not stated),-1%,u,-25%,-17,23µM*,-4%
NCc1cccnc1,x,12%,x,x,-11%,x
C[C@H]1O[C@@H](O[C@H]2[C@@H](O)C[C@H](O[C@H]3[C@@H](O)C[C@H](O[C@H]4CC[C@]5(C)C6CC[C@]7(C)[C@@H](C8=CC(=O)OC8)CC[C@]7(O)C6CC[C@@H]5C4)O[C@@H]3C)O[C@@H]2C)C[C@H](O)[C@@H]1O (some centres not stated),x,0.34µM*,x,x,0.38µM*,x
Nc1ccc(S(=O)(=O)NCc2ccccc2)cc1,x,-17%,x,x,u,x
CCC(=Nc1ccc(Cc2ccncc2)cc1)c1c(O)n(C)c(=O)n(C)c1=O,-3%,5µM*!,7.3µM*,0,5µM*,1%
CC(C)c1cccc(C(C)C)c1OC(=O)NC(=O)c1c(F)cccc1F,-11%,u,7%,4,-25%,u
CCCCn1nnnc1C(c1ccccc1)N1CCC2(CC1)C(=O)NCN2c1ccccc1 (configuration not stated),-29%,u,x,-11,u,u
CCCCOP(=O)(OCCCC)C(Nc1ccc(C(=O)OCC)cc1)c1ccncc1 (configuration not stated),-10%,u,8%,-65*,12µM*,u
CN1C(=O)C(c2ccc([N+](=O)[O-])cc2[N+](=O)[O-])C(=O)N(C)C1=O,8%,-25%,20%,16,1%,1%
O=C(COc1ccc(Br)cc1)Nc1ccc(Cl)cc1C(=O)c1ccccc1,x,-3%,x,x,-15%,x
COc1cccc(-n2cnc3scc(-c4cccs4)c3c2=O)c1,3%[9.24 µM],u,0%,-64*,u,-3%
CCn1c(C)c(C(=O)Nc2ccc(OC)cc2)c2cc(OC)ccc21,-2%,-20%,0%,15,u,-10%
Cc1ccc(S(=O)(=O)N(C)C[C@@H]2Oc3ncc(Br)cc3C(=O)N([C@H](C)CO)C[C@@H]2C)cc1,-8%,u,x,-5,u,-4%
COc1ccc(C)cc1NC(=O)c1cccn(Cc2ccccc2Cl)c1=O,x,-29%,x,x,-1%,x
CN1OC[C@@H]2COc3ccc4ccccc4c3[C@@H]21,6%,25%,10%,26,10%,1%
COc1ccccc1CN1CCCC(C(=O)c2ccccc2SC)C1 (configuration not stated),u,13µM*,-16%,-27,21µM*,u
O=C1NCN(c2ccccc2)C12CCN(C(c1ccnc3ccccc13)c1nnnn1-c1ccc3c(c1)OCCO3)CC2 (configuration not stated),u,u,x,-24,16µM*,u
Nc1ccccc1-[n+]1c(-c2ccccc2)cc(-c2ccccc2)cc1-c1ccccc1,u,6.5µM*,0%,-96*,5.8µM*,u
COC(=O)C1=C(c2ccccc2OCc2ccccc2)C[C@@H]2CC[C@H]1N2C(=O)NCCOc1ccccc1Cl,-13%,u,u,u,u,-10%
CC(C)C(O)(C(=O)OC[C@@H]1CC[N+]2([O-])CCCC12)C(C)O (some centres not stated),x,-5%[9.04 µM],x,x,5%[9.04 µM],x
CCC(=Nc1ccc2c(c1)CCC2)c1c(O)n(-c2ccc(OC)cc2)c(=O)[nH]c1=O,-18%,21µM*,-14%,18,15µM*,-5%
SMILES,HT1080 IDH1KD tx,DT40 TDP1 CPT,ELG1 DNA repair,IL1B secr inh,TDP1 cell noCPT,HT1080-NT tox
NC(Cc1ccc(F)cc1)c1csc(Nc2ncccn2)n1 (configuration not stated),6.5µM*,7.3µM*,x,-25,5.8µM*,5.8µM*
O=C1/C(=C\c2ccc(Cl)c(Cl)c2)N2CCC1CC2,-7%,-9%,7%,-79*,u,1%
CO[C@H]1[C@@H](O)C[C@H](O[C@H]2[C@@H](O)C[C@H](O[C@H]3[C@@H](O)C[C@H](O[C@H]4CC[C@@]5(C)[C@H](CC[C@@H]6[C@@H]5C[C@@H](O)[C@]5(C)[C@@H](C7=CC(=O)OC7)CC[C@]65O)C4)O[C@@H]3C)O[C@@H]2C)O[C@@H]1C,x,0.53µM*,x,x,0.38µM*,x
CCOc1ccc(NC(=O)c2c(O)[nH]c(=O)[nH]c2=O)cc1,4%,23µM*,x,14,16µM*,4%
CC[C@@H](CO)C1CC2NC3CC4(c5ccccc5N(C)[C@@H]24)C(O)C31 (some centres not stated),-1%,-6%,x,-19,-4%,-2%
COc1ccc2cc1Oc1ccc(cc1)CC1c3cc(c(OC)cc3CCN1C)Oc1c(OC)c(OC)cc3c1C(C2)N(C)CC3 (configuration not stated),x,3.7µM*,x,x,3.7µM*,x
COC(=O)C1=C(c2ccc(S(C)(=O)=O)cc2)C[C@@H]2CC[C@H]1N2C(=O)NCCS(C)=O (some centres not stated),10%,17%,x,16,-8%,9%
CCCNC1=C(C)C(=O)C2=C(C1=O)C(COC(N)=O)[C@]1(OC)C3NC3CN21 (some centres not stated),-4%,u,u,-18,0.26µM*,-7%
CC(C)[C@]12CC(=O)[C@H](C)[C@H]1C2,9%,5%,15%,13,-11%,24%
CC1CC[C@]2(NC1)OC1CC3C4CC=C5CC(O)CC[C@@]5(C)C4CC[C@]3(C)C1C2C (some centres not stated),x,12%,x,x,5%,x
